Results reported in PubChem BioAssay (EPA / NIEHS).
Several values for one entry are separate records, joined by “and”; a condition that tells them apart may be missing. Identical values can stand only once. Results filed as inconclusive are left out. The source holds several records for some structures; these can differ, active in one and inactive in another. Activity calls are given as the source filed them. Rule for the calls, unless noted: active = hit-call score of the fitted dose curve at least 0.9, where 1 is the maximum; inactive = score below 0.9.

Experiments:
[1] = BSK_SAg_PBMCCytotoxicity: PBMC Cytotoxicity Assessment in the BioMAP Diversity Plus: SAg Assay (AID 2283093); conditions: primary human HUVEC with PBMC;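 note: PBMC viability measured as Alamar Blue reduction fluorescence at 546/580 nm; fitted both ways against DMSO so a hit may be loss or gain of signal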;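 for AC50: PBMC superantigen activated with SEB plus TSST-1 one hour after compound addition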
How it was run: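 Human umbilical vein endothelial cells co-cultured with PBMC; PBMC (75,000/well) pre-treated with compound 1 h, then activated with SEB and TSST-1 (20 ng/mL final each) for 90 h. Alamar Blue added 6 h, fluorescence 546/580 nm; bidirectional fit versus DMSO.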

[2] = read-out: Interleukin-8 (IL8), CXCL8 (gene 3576); test: BSK_SAg_IL8: BioMAP Diversity Plus: SAg Assay for Interleukin-8 (IL8) Biomarker Activity (AID 2283094); conditions: primary human HUVEC with PBMC; actives raise or lower the signal
How it was run: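 Human umbilical vein endothelial cells co-cultured with peripheral blood mononuclear cells; IL-8 measured by ELISA 24 h after chemical dosing. Bidirectional concentration-response fitting used DMSO as negative control and activity baseline.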

[3] = BSK_SAg_Proliferation: Cell Proliferation Assessment in the BioMAP Diversity Plus: SAg Assay (AID 2283095); conditions: primary human HUVEC with PBMC;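 note: relative cell number as total protein by SRB absorbance in sub-confluent culture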
How it was run: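 Human umbilical vein endothelial cells co-cultured with peripheral blood mononuclear cells; total protein measured by sulforhodamine B staining (0.1% SRB after 10% TCA fixation), absorbance at 560 nm, at 96 h. Bidirectional fit against DMSO baseline.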

[4] = BSK_SAg_SRB: Viability Assessment in the BioMAP Diversity Plus: SAg Assay (AID 2283096); conditions: primary human HUVEC with PBMC;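 note: cells read one day after compound addition; hits may be either gain or loss of signal compared with DMSO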
How it was run: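 Endothelial/PBMC primary human co-culture; compound 24 h; fix 10% TCA, stain 0.1% SRB, A560; protein content as cytotoxicity proxy; bidirectional curve fit, DMSO = baseline.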

[5] = biological target: human CYP19A1, CYP19A1 (gene 1588) (UniProt P11511); test: NVS_ADME_hCYP19A1: NovaScreen (NVS) CYP450-related Enzyme Activity (ADME) Assay for human CYP19A1 (AID 2283098; active = hit-call score of the fitted dose curve at least 0.9, where 1 is the maximum;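 for AC50: potency for inhibitors seen as loss of fluorescent enzyme signal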)
Sequence of human CYP19A1, CYP19A1 (gene 1588) (P11511 whole entry, looked up): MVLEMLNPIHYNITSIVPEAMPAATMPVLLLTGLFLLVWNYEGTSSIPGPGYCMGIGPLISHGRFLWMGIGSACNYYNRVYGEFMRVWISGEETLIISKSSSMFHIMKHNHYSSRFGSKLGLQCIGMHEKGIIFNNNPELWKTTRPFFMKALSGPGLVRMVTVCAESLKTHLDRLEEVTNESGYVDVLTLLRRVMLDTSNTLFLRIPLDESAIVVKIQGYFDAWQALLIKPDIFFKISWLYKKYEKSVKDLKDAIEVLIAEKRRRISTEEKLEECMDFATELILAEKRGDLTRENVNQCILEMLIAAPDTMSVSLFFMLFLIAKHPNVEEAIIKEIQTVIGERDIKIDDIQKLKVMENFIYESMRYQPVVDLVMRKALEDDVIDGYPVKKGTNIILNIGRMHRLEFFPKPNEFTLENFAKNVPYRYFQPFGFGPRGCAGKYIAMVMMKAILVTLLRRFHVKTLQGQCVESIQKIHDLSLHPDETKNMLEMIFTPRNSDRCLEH
How it was run: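 Cell-free enzyme assay with recombinant protein and a specific fluorogenic substrate, read by fluorescence intensity 0.5 h after dosing. Primary screen ran in duplicate at 10 uM; actives were retested in concentration series. Loss of signal versus acetonitrile baseline.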

[6] = biological target: human CYP2A6, CYP2A6 (gene 1548) (UniProt P11509); test: NVS_ADME_hCYP2A6: NovaScreen (NVS) CYP450-related Enzyme Activity (ADME) Assay for human CYP2A6 (AID 2283099; active = hit-call score of the fitted dose curve at least 0.9, where 1 is the maximum)
Sequence of human CYP2A6, CYP2A6 (gene 1548) (P11509 whole entry, looked up): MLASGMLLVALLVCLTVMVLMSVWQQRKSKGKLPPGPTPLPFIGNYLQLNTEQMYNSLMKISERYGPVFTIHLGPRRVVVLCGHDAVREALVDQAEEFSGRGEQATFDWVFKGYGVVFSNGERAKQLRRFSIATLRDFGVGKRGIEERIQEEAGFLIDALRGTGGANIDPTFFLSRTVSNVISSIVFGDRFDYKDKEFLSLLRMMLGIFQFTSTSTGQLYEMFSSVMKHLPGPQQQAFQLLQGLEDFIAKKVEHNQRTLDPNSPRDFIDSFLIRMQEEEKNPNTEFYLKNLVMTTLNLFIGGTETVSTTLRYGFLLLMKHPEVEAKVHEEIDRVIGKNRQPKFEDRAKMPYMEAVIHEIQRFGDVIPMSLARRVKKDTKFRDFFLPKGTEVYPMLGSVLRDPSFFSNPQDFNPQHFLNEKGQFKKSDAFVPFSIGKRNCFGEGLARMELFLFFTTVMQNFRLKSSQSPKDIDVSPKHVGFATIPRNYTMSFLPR
How it was run: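 Recombinant human CYP2A6 from insect cells was incubated with chemical for 0.5 h and activity read by fluorescence. Single-concentration duplicates at 10 uM preceded concentration-response testing to 20 uM, with activity referenced to acetonitrile.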

[7] = biological target: human CYP1A1, CYP1A1 (gene 1543) (UniProt P04798); test: NVS_ADME_hCYP1A1: NovaScreen (NVS) CYP450-related Enzyme Activity (ADME) Assay for human CYP1A1 (AID 2283100; active = hit-call score of the fitted dose curve at least 0.9, where 1 is the maximum)
Sequence of human CYP1A1, CYP1A1 (gene 1543) (P04798 whole entry, looked up): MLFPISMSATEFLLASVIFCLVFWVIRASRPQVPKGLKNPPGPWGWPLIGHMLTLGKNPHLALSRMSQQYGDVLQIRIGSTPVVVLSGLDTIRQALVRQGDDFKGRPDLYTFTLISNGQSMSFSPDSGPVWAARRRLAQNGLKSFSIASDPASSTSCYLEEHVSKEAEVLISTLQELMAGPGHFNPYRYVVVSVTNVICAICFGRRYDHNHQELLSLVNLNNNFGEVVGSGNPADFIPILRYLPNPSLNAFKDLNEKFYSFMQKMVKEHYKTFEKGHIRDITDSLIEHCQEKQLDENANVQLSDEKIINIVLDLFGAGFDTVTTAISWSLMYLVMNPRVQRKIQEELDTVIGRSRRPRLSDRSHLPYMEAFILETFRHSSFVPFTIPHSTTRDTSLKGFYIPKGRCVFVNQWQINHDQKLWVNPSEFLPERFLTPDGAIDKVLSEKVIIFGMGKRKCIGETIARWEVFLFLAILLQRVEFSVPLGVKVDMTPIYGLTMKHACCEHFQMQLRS
How it was run: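 Compounds first went through duplicate single-concentration testing at 10 uM against purified CYP1A1. Those passing a threshold such as 30% inhibition entered singleton dose-response, highest concentration 20 uM. Signal was fluorescence measured after 1 hour.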

[8] = biological target: human CYP1A2, CYP1A2 (gene 1544) (UniProt P05177); test: NVS_ADME_hCYP1A2: NovaScreen (NVS) CYP450-related Enzyme Activity (ADME) Assay for human CYP1A2 (AID 2283102; active = hit-call score of the fitted dose curve at least 0.9, where 1 is the maximum)
Sequence of human CYP1A2, CYP1A2 (gene 1544) (P05177 whole entry, looked up): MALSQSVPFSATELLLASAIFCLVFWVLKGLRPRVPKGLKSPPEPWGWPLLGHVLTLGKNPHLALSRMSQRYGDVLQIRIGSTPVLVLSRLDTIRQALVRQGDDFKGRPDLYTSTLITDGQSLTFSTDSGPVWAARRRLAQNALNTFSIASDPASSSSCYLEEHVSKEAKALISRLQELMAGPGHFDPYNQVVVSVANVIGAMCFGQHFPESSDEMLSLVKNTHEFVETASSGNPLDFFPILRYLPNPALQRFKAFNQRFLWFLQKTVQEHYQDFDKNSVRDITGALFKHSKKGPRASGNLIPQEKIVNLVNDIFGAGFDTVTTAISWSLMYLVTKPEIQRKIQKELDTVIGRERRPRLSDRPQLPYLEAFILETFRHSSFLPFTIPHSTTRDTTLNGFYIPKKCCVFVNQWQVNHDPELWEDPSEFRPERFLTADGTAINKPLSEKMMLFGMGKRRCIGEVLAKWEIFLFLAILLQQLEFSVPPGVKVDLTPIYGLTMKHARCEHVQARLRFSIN
How it was run: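 Compounds were tested at 10 uM in duplicate against recombinant CYP1A2 produced in insect cells. Enzyme activity was measured by fluorescence 0.5 h after dosing, with loss of signal versus acetonitrile control. Active compounds were re-tested in concentration series.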

[9] = biological target: human CYP2B6, CYP2B6 (gene 1555) (UniProt P20813); test: NVS_ADME_hCYP2B6: NovaScreen (NVS) CYP450-related Enzyme Activity (ADME) Assay for human CYP2B6 (AID 2283101; active = hit-call score of the fitted dose curve at least 0.9, where 1 is the maximum)
Sequence of human CYP2B6, CYP2B6 (gene 1555) (P20813 whole entry, looked up): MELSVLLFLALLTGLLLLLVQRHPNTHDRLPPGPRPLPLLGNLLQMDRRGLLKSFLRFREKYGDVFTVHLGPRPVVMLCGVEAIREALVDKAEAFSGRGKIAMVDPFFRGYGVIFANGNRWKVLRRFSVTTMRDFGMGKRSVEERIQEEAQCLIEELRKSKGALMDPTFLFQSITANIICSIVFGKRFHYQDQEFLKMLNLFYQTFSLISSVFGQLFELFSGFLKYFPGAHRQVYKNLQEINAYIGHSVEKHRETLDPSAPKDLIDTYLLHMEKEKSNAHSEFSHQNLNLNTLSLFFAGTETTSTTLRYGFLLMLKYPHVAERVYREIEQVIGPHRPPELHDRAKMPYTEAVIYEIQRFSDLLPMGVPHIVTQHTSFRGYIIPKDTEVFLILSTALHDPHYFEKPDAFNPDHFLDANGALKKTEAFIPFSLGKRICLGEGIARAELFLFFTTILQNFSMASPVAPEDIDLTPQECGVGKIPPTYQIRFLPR
How it was run: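 Cell-free recombinant enzyme assay with a fluorogenic substrate; fluorescence intensity read 1 hour after dosing. Loss of signal relative to acetonitrile negative control indicates inhibition. Primary screen run in duplicate at 10 uM, actives then tested in concentration series.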

C[C@]12CC[C@@H]3c4ccc(O)cc4C[C@@H](CCCCCCCCCS(=O)CCCC(F)(F)C(F)(F)F)[C@H]3[C@@H]1CC[C@@H]2O (stereo partly specified)
outcome [1]: inactive
outcome [2]: inactive
outcome [3]: inactive
outcome [4]: inactive

CCOC(=O)COc1cc(-n2ncc(C(F)(F)F)c(C)c2=O)c(F)cc1Cl
outcome [1]: inactive
outcome [2]: inactive
outcome [3]: inactive
outcome [4]: inactive

O=C(O)C1(C(=O)Nc2ccc(Cl)cc2Cl)CC1
outcome [1]: inactive
outcome [2]: inactive
AC50 [3]: 12.3 µM (active)
outcome [4]: inactive

COc1c(Cl)ccc(Cl)c1C(=O)O
outcome [1]: inactive
outcome [2]: inactive
outcome [3]: inactive
outcome [4]: inactive

CCOC(=O)c1ccc(O)cc1
outcome [1]: inactive
outcome [2]: inactive
outcome [3]: inactive
outcome [4]: inactive

COCCO
outcome [1]: inactive
outcome [2]: inactive
outcome [3]: inactive
outcome [4]: inactive

O=C(Nc1ccc([N+](=O)[O-])cc1Cl)c1cc(Cl)ccc1O
AC50 [1]: 1.78 µM (active)
AC50 [2]: 0.493 µM (active)
AC50 [3]: 0.148 µM (active)
AC50 [4]: 0.65 µM (active)

CCCOC(=O)NCCCN(C)C
outcome [1]: inactive
outcome [2]: inactive
outcome [3]: inactive
outcome [4]: inactive

CCCCOC(=O)C(C)Oc1ccc(Oc2ccc(C(F)(F)F)cn2)cc1 (stereo unspecified)
outcome [1]: inactive
outcome [2]: inactive
outcome [3]: inactive
outcome [4]: inactive

CCNc1nc(N)nc(Cl)n1
outcome [1]: inactive
outcome [2]: inactive
outcome [3]: inactive
outcome [4]: inactive

N[C@@H](Cc1cc(I)c(Oc2ccc(O)c(I)c2)c(I)c1)C(=O)O
outcome [1]: inactive
outcome [2]: inactive
outcome [3]: inactive
outcome [4]: inactive

CCCCOC(=O)[C@@H](C)Oc1ccc(Oc2ccc(C(F)(F)F)cn2)cc1
outcome [1]: inactive
outcome [2]: inactive
outcome [3]: inactive
outcome [4]: inactive

CCN(Cc1c(F)cccc1Cl)c1c([N+](=O)[O-])cc(C(F)(F)F)cc1[N+](=O)[O-]
AC50 [1]: 8.35 µM (active)
AC50 [2]: 8.25 µM (active)
AC50 [3]: 20 µM (active)
AC50 [4]: 11.4 µM (active)

S=C(S)NCCNC(=S)S.[Mn+2].[S-]C([S-])=NCCN=C([S-])[S-].[Zn+2]
AC50 [1]: 7.86 µM (active) and 20 µM (active)
outcome [1]: inactive
outcome [2]: inactive
outcome [3]: inactive
outcome [4]: inactive
outcome [5]: inactive
outcome [6]: inactive
outcome [7]: inactive
outcome [8]: inactive

CCN(CC)C(=O)c1cccc(C)c1
outcome [1]: inactive
outcome [2]: inactive
outcome [3]: inactive
AC50 [4]: 13.9 µM (active)

CCSC(=O)N(CC(C)C)CC(C)C
outcome [1]: inactive
outcome [2]: inactive
outcome [3]: inactive
outcome [4]: inactive

COC(=O)c1ccc(I)cc1S(=O)(=O)NC(=O)Nc1nc(C)nc(OC)n1
outcome [1]: inactive
outcome [2]: inactive
outcome [3]: inactive
outcome [4]: inactive

COC(=O)c1ccc(CNS(C)(=O)=O)cc1S(=O)(=O)NC(=O)Nc1nc(OC)cc(OC)n1
outcome [1]: inactive
outcome [2]: inactive
outcome [3]: inactive
outcome [4]: inactive

c1ccc(Nc2ccccc2)cc1
outcome [1]: inactive
outcome [2]: inactive
outcome [3]: inactive
outcome [4]: inactive

CCCCC(CC)COC(=O)c1ccccc1C(=O)O (stereo unspecified)
outcome [1]: inactive
outcome [2]: inactive
outcome [3]: inactive
outcome [4]: inactive

CCOC(=O)C(C)Oc1ccc(Oc2cnc3cc(Cl)ccc3n2)cc1 (stereo unspecified)
outcome [1]: inactive
outcome [2]: inactive
outcome [3]: inactive
outcome [4]: inactive

CC(C)(C)[C@@H](O)[C@@H](Cc1ccc(Cl)cc1)n1cncn1
AC50 [1]: 3.76 µM (active)
AC50 [2]: 7.99 µM (active)
AC50 [3]: 12.6 µM (active)
outcome [4]: inactive

C#C[C@]1(O)CC[C@H]2[C@@H]3CCC4=CC(=O)CC[C@@H]4[C@H]3CC[C@@]21CC
outcome [1]: inactive
AC50 [2]: 6.98 µM (active)
outcome [3]: inactive
outcome [4]: inactive

COC(=O)c1c(Cl)nn(C)c1S(=O)(=O)NC(=O)Nc1nc(OC)cc(OC)n1
outcome [1]: inactive
outcome [2]: inactive
outcome [3]: inactive
outcome [4]: inactive

CC1(C)C(C=C(Cl)Cl)C1C(=O)OCc1cccc(Oc2ccccc2)c1 (stereo unspecified)
outcome [1]: inactive
outcome [2]: inactive
AC50 [3]: 14.8 µM (active)
AC50 [4]: 5.14 µM (active)

COC(=O)c1cccc(C)c1S(=O)(=O)NC(=O)Nc1nc(OCC(F)(F)F)nc(N(C)C)n1
outcome [1]: inactive
outcome [2]: inactive
outcome [3]: inactive
outcome [4]: inactive

CCC(C)OC(=O)N1CCCCC1CCO (stereo unspecified)
outcome [1]: inactive
outcome [2]: inactive
outcome [3]: inactive
outcome [4]: inactive

CC(C)(c1ccc(O)cc1)c1ccc(O)cc1
outcome [1]: inactive
AC50 [2]: 14.5 µM (active)
outcome [2]: inactive
AC50 [3]: 20.3 µM (active) and 28.7 µM (active) and 25.7 µM (active)
outcome [4]: inactive
outcome [5]: inactive
AC50 [7]: 5.22 µM (active)
outcome [7]: inactive
AC50 [9]: 12.1 µM (active)
outcome [9]: inactive

CCC(O)=C1C(=O)CC(C(=O)O)CC1=O (stereo unspecified)
outcome [1]: inactive
outcome [2]: inactive
outcome [3]: inactive
outcome [4]: inactive

Cc1nn(C)c(Oc2ccccc2)c1C=NOCc1ccc(C(=O)OC(C)(C)C)cc1
outcome [1]: inactive
AC50 [2]: 3.97 µM (active)
AC50 [3]: 8.08 µM (active)
AC50 [4]: 20 µM (active)

OB(O)O
outcome [1]: inactive
outcome [2]: inactive
outcome [3]: inactive
outcome [4]: inactive

O=C(O)c1ccccc1
outcome [1]: inactive
outcome [2]: inactive
outcome [3]: inactive
outcome [4]: inactive
outcome [6]: inactive

CCCOC(=O)c1ccc(C(=O)OCCC)nc1
outcome [1]: inactive
outcome [2]: inactive
outcome [3]: inactive
outcome [4]: inactive
outcome [5]: inactive

CC(=O)S[C@@H]1CC2=CC(=O)CC[C@]2(C)[C@H]2CC[C@@]3(C)[C@@H](CC[C@@]34CCC(=O)O4)[C@H]12
AC50 [1]: 13.3 µM (active)
AC50 [2]: 11.1 µM (active)
AC50 [3]: 13.7 µM (active)
AC50 [4]: 22.7 µM (active)
AC50 [5]: 8.3 µM (active)
outcome [5]: inactive
